G9a inh: blocks human histone lysine methyltransferase G9a. Q96KQ7. G9a H3K9 monomethylation, AlphaScreen, 2 h. Potency, µM (doses to about 102 µM), without a hit: at the top dose activity, negative = inhibition, most hits filed as inhibitors. 8.8% of 350,000 active. AID 504332; note: % is set by controls: 0 for no effect and ±100 for the full control effect; nearly all actives have a fitted effect of over 75% in size
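AlphaScreen detection with an anti-monomethyl H3K9 antibody quantified product after a 2 h room-temperature reaction containing 500 nM biotinylated H3K9 peptide, 20 µM SAM and 20 nM enzyme, which had been preincubated 15 min with compound.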
JMJD2A Tudor: JMJD2A Tudor domain (human) inhibition; AlphaScreen JMJD2A-Tudor / H3K4me3 peptide binding; 4.4% of 390,000 active; O75164; AID 504339; Potency, µM (series often up to 114 µM), inactives show at the highest dose activity change, negative = inhibition, usual class: inhibitors; note: % is set by controls: 0 for no effect and ±100 for the full control effect; nearly all actives have a fitted effect of over 50% in size
ALOX12 inh: blocks human arachidonate 12S-lipoxygenase; 1.1% of 580,000 active; P18054; Potency, µM (top dose mostly 108 µM), for the others: at the highest dose activity change, negative = inhibition, actives largely listed as inhibitors; purified 12hLO, xylenol orange hydroperoxide absorbance; note: % is set by controls: 0 for no effect and ±100 for the full control effect
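Purified human 12hLO at 150 nM in 25 mM Hepes, 0.01% Triton X-100, pH 7.0, preincubated 15 min at room temperature with compound. Reaction started with 40 uM arachidonic acid, 30 min at room temperature. Hydroperoxide measured by Fe-xylenol orange, 573/405 nm absorbance ratio.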
Sfp PPTase inh: blocks B. subtilis Sfp PPTase activity; Biochemical Sfp PPTase activity, qHTS; Potency, µM, without a hit: largest response in the series, negative = inhibition, hits mostly inhibitors; 3.5% of 310,000 active;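 note: the enzyme is Sfp with the accession as filed and its product quenches rhodamine fluorescence; 0% = enzyme reaction without inhibitor and -100% = no enzyme wells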
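Reaction rates are the 30-min fluorescence difference (ex 525, em 598 nm) in wells containing 15 nM Sfp, 5 uM rhodamine-CoA and 12.5 uM BHQ-2-YbbR at pH 7.6 with 10 mM MgCl2.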
BAZ2B block: inhibitors of human BAZ2B bromodomain. Potency, µM (highest dose often 114 µM), for inactives: at the highest dose activity change, negative = inhibition, most hits filed as inhibitors. 4.4% of 360,000 active. AlphaScreen BAZ2B-H3K14Ac peptide displacement. Q9UIF8; note: % is set by controls: 0 for no effect and ±100 for the full control effect; nearly all actives have a fitted effect of over 60% in size
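BAZ2B (50 nM) with biotin-H3(5-23)K14Ac peptide (50 nM) in PBS pH 7.4, 0.01% Tween-20, preformed 30 min, then compound 30 min at room temperature; top concentration 110uM. AlphaScreen streptavidin donor/nickel chelate acceptor beads (10 ug/mL final), 20 min dark, signal read.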
HP1b binding inh: inhibitors of HP1-beta chromodomain binding to methylated histone tails | 0.56% of 390,000 active | P83916 | Potency, µM (series often up to 114 µM), without a hit: top-dose activity change, negative = inhibition, most hits filed as inhibitors | AlphaScreen HP1-beta / biotin-H3K9me3 peptide binding | AID 540317; note: nearly all actives have a fitted effect of over 70% in size
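HP1-beta protein (50 nM final) preincubated 30 min at room temperature with biotinylated H3(1-18)K9me3 peptide (50 nM) in PBS pH 7.4, 0.01% Tween-20, then compound added for 30 min. AlphaScreen streptavidin donor/nickel chelate acceptor beads (10 ug/mL final), 30 min dark, luminescence read.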
Active calls of the source: *; ? = inconclusive; . = no result shown; [ ] = remark or other dose. Most compounds without a hit are left out; they make up all but 8.7% or so of the library. Calls come from the whole dose curve; as a rule, active = well fitted curve in the direction sought with a large enough effect; inconclusive = small, poorly fitted or top-dose-only effect, or another doubt; inactive = no such curve, though single readings can be large; an effect the other way counts as inactive or inconclusive. Potency is the fitted concentration of half-maximal effect.

SMILES	G9a inh	JMJD2A Tudor	ALOX12 inh	Sfp PPTase inh	BAZ2B block	HP1b binding inh
Cc1nn(S(=O)(=O)c2ccc(Cl)cc2)c(C)c1Sc1ccc([N+](=O)[O-])cc1	-10.0%[59 µM]	-34.9%	1.3%	9.8%	-31.6%	-21.0%
N#Cc1ccccc1-c1ccc2ncnc(NCc3cccs3)c2c1	7.9%[0.501 µM]	.	12.6µM*	-15.9%	.	.
COc1ccc(C2=Nc3ccccc3NC(c3cccs3)=N2)cc1	3.9%[59 µM]	-22.6%	6.0%	.	-0.7%	4.4%
CC(=O)c1ccc(-c2ccc(C(=O)N3CCCc4ccccc43)o2)cc1	44.7µM*	?	-6.9%	-6.5%	?	-24.0%
N/C(=N\OC(=O)c1ccccc1[N+](=O)[O-])c1ccccn1	3.16µM*	-20.3%[57.1 µM]	5.4%	-0.5%	-30.5%	8.9%
O=C(C1CC1)N1CCN(c2ccc(O)cc2)CC1	25.1µM*	79.4µM*	?	?	-2.1%	?
CCN(CC)S(=O)(=O)c1cccc(C(=O)N/N=C/c2ccccc2OCC(=O)O)c1	22.4µM*	?	?	?	50.1µM*	0.5%
Cc1ccc2c(CN(C)CCOc3ccc(Cl)cc3)cc(=O)oc2c1	.	.	35.5µM*	.	.	.
CCSc1ccccc1C(=O)NCc1cccnc1	8.91µM*	-15.8%	?	-4.1%	-12.1%	20.6%
CC(NC(=O)/C=C/c1ccc(Br)cc1)C1CC2CCC1C2 (stereo unspecified)	.	.	-8.2%	.	.	.
Cc1cccc(/C=N/n2c(C3CCCCC3)n[nH]c2=S)c1	2.51µM*	56.2µM*	.	79.4µM*	?	-15.6%
CCc1c(C)sc(NC(=O)c2cccs2)c1C#N	12.6µM*	-9.2%	?	?	2.7%	-7.3%
NC(=O)CC(NC(=O)c1cccc(Br)c1)c1ccc(N2CCC(N3CCCCC3)CC2)c([N+](=O)[O-])c1 (stereo unspecified)	44.7µM*	-3.4%	-1.5%	9.7%	-37.2%	34.3%
O=C(NC(=S)Nc1ccc(CN2CCOCC2)cc1)c1cccc([N+](=O)[O-])c1	?	-28.3%	-21.8%	44.7µM*	?	-4.6%
CCOc1ccc(OCC)c(NC(=O)c2nc3ccccc3nc2N2CCOCC2)c1	.	.	-1.5%	.	.	.
Cc1cc(Cl)ccc1Oc1ncnc2onc(C)c12	1.9%	-25.2%	1.1%	-0.2%	-10.5%	27.9%
Cc1ccc(C(=O)NCC(=O)OC(C)C(=O)Nc2ccc(N(C)C)cc2)s1 (stereo unspecified)	39.8µM*	-34.0%	30.1%	-2.9%	-38.4%	16.1%
CN(C)C[C@H]1O[C@H](Cc2cc(-c3cccc(O)c3)on2)CC[C@@H]1O	.	.	-24.9%[176 µM]	.	.	.
NS(=O)(=O)c1ccc(NC(=O)c2cccc(N3C(=O)c4ccccc4C3=O)c2)cc1	10µM*	?	-16.3%	?	?	0.9%[57 µM]
CCCC(=O)N1Cc2ccccc2CC2(CCCCN2Cc2ccncc2)C1 (stereo unspecified)	.	.	36.9%	.	.	.
CNC(=O)Nc1ccc(Cn2cc(C(F)(F)F)ccc2=O)cc1	6.3%	7.6%	5.6%	-8.8%	-21.4%	50.3%
NC(=O)COc1ccc(C2CC(=O)Nc3n[nH]c(Nc4ccccc4)c32)cc1 (stereo unspecified)	.	.	1.1%	.	.	.
OCCCn1c(-c2ccccc2)csc1=Nc1ccccc1	22.4µM*	?	-21.9%	7.6%	56.2µM*	?
O=C(CCN1C(=O)/C(=C/c2ccccc2)SC1=S)Nc1cccnc1	-6.0%	-1.4%	-5.4%	-3.2%	4.4%	-8.0%
NC(=O)C1CCN(C2CC(=O)N(Cc3ccc(N4CCCC4=O)cc3)C2=O)CC1 (stereo unspecified)	44.7µM*	?	46.6%	0.8%	-9.3%	26.8%
SMILES	G9a inh	JMJD2A Tudor	ALOX12 inh	Sfp PPTase inh	BAZ2B block	HP1b binding inh
O=C(CCc1nc2ccccc2o1)NC1CCCCC1	.	.	-1.4%	.	.	.
Cc1ccc(OCc2nc(C)c(C(=O)Nc3ccc(C)cc3C)s2)cc1	.	.	35.7%	.	.	.
O=C(CSc1oc(-c2ccco2)nc1S(=O)(=O)c1ccc(Cl)cc1)NCC1CCCO1 (stereo unspecified)	44.7µM*	?	7.94µM*	-16.1%	-0.8%	2.3%
CNC(=O)CCn1ncc2cc(OC3CCc4cccc(-c5ccc(O)c(F)c5)c43)ccc21 (stereo unspecified)	.	.	50.1µM*	.	.	.
C#CCOCCOCCOCCNc1nc(N2CCN(C(=O)C([C@@H](C)CC)n3cc(C(N)CC(C)C)nn3)CC2)nc(N2CCN(C(=O)[C@H](CCC(=O)O)n3cc(C(N)Cc4ccc(O)cc4)nn3)CC2)n1 (stereo partly specified)	?	79.4µM*	.	14.4%	?	54.6%
Cc1ccc(C(=O)c2ccccc2C(=O)OC/C=C/c2ccccc2)cc1C	.	.	1.8%	.	.	.
CC(C)NC(=O)NCc1ccc(C(=O)NCC2(c3ccccc3)CCCC2)cc1	.	.	49.2%	.	.	.
Cc1cccc(-c2nc(C#N)c(NCc3ccccc3)o2)c1	.	.	50.1µM*	.	.	.
O=[N+]([O-])c1cc([N+](=O)[O-])c2oc(-c3ccccc3)c(Br)c2c1O	50.1µM*	44.7µM*	.	4.1%	35.5µM*	?
COCCN=C1N[C@@H](c2ccc(Br)cc2)C(C(=O)OC)=C(C)N1Cc1ccccc1	19.0%[12.7 µM]	-16.1%	-24.4%	16.1%	-36.8%	14.0%
COc1ccc(CCNC(=S)N2CCN(S(=O)(=O)c3cccc(F)c3)CC2)cc1	50.1µM*	2.1%	9.5%	.	12.4%	10.1%
Cc1ccc2[nH]c(=O)c3cc(C(=O)NCc4ccccc4Cl)sc3c2c1	.	.	2.9%	.	.	.
COC(C)C(=O)NCC(C)c1ccccc1 (stereo unspecified)	.	.	6.4%	.	.	.
COCCN1C(=O)C(O)=C(C(C)=O)C1c1ccc(OC)c(OC)c1 (stereo unspecified)	44.7µM*	15.8µM*	?	-11.5%	?	11.5%
Cc1ccc(NC(=O)CC2S/C(=N/N=C3/NC(=O)CS3)NC2=O)cc1 (stereo unspecified)	?	?	?	3.9%	56.2µM*	44.1%
CCOC(=O)c1cc(NC(=O)c2ccccc2)c(=O)oc1C(F)(F)F	?	-7.5%	-0.8%	-7.8%	-2.9%	33.2%
CCN1C(=O)C(NC(=O)C(=O)NCc2ccco2)c2ccccc21 (stereo unspecified)	.	.	0.2%	.	.	.
CSc1ccc(-c2ccc3c(c2)C(=O)N2CC[C@H](NC(=O)C4CCNCC4)C[C@H]2C(=O)N3)cc1	.	.	-1.3%	.	.	.
CCN(CC)C(=O)[C@@H]1CCC[C@@H](NC(=O)c2cc(C)n(C)n2)CN(C)C(=O)C1	.	.	82.6%[176 µM]	.	.	.
COc1cc(/C=C2/S/C(=N/S(=O)(=O)c3ccccc3)NC2=O)c([N+](=O)[O-])cc1OC	-11.8%[12.7 µM]	-27.6%[57.1 µM]	-22.6%	79.4µM*	70.8µM*	-3.8%
CN1C[C@H](NCc2cccc(Cl)c2)CCC[C@@H](C(=O)N(C)Cc2cccnc2)CC1=O	.	.	39.1%	.	.	.
COc1ccccc1N1C(=O)CC(Nc2ccc(N3CCOCC3)cc2)C1=O (stereo unspecified)	?	?	-8.7%	79.4µM*	?	?
COc1ccc(-n2c(CCc3ccccc3)nnc2SCC(=O)NCc2ccccc2)cc1	?	-19.2%	1.6%	17.7%	-32.3%	27.4%
COc1ccc(-c2c(NC(=O)c3ccccc3)oc3ccccc3c2=O)cc1	.	.	1.0%	.	.	.
